According to PubChem BioAssay (NCI):
About 79,000 compounds went through this panel and 15% of them were active in at least one assay; those are over-represented in the sample as a whole. Activity calls are given as the source filed them. No stated cut-off is given here; in the data, active means growth inhibition above about 70%; inactive means the rest.

What was measured:
[1] = NCI Yeast Anticancer Drug Screen. Data for the rad52 strain (AID 147);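 further: 0% = growth of vehicle-treated control cultures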; conditions: S. cerevisiae rad52 mutant growth inhibition, stronger effect = higher value
How it was run: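 Growth of repair-deficient yeast cells was compared between compound-treated and vehicle-treated cultures to give percent inhibition.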

[2] = NCI Yeast Anticancer Drug Screen. Data for the wt1 strain (AID 149);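 further: 0% = growth of vehicle-treated wt1 cultures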; conditions: S. cerevisiae wt1 strain (SPY 50644) growth inhibition, stronger effect = higher value
How it was run: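 Readout: yeast growth inhibition, normalised to vehicle controls, in the wt1 strain exposed to test compounds.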

[3] = NCI Yeast Anticancer Drug Screen. Data for the rad50EPP+ strain (AID 151);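 further: 0% = growth of vehicle-treated control cultures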; conditions: S. cerevisiae rad50 mutant strain, stronger effect = higher value
How it was run: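 Measured: growth inhibition of rad50EPP+ yeast. Reference: vehicle-treated controls. Screen uses strains with defined genetic alterations in DNA damage repair or cell cycle control.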

[4] = NCI Yeast Anticancer Drug Screen. Data for the mgt1 strain (AID 153); conditions: S. cerevisiae mgt1 mutant growth inhibition, stronger effect = higher value
How it was run: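 Compounds were applied to mgt1 mutant yeast, and growth was then compared against vehicle-treated control cultures to give percent inhibition.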

[5] = NCI Yeast Anticancer Drug Screen. Data for the mec2-1 strain (AID 157); conditions: S. cerevisiae mec2-1 strain, stronger effect = higher value
How it was run: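 Compounds were applied to mec2-1 yeast cells. Their growth was then compared with that of vehicle-treated cultures to give growth inhibition.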

[6] = NCI Yeast Anticancer Drug Screen. Data for the rad14 strain (AID 159);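 further: 0% = growth of vehicle-treated control cultures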; conditions: S. cerevisiae rad14 strain growth inhibition, stronger effect = higher value
How it was run: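 Compound-treated yeast with a defined DNA-repair lesion; growth inhibition normalised to vehicle-treated cultures.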

[7] = NCI Yeast Anticancer Drug Screen. Data for the sgs1 mgt1 strain (AID 161);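 further: 0% = growth of cultures given vehicle only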; conditions: S. cerevisiae sgs1 mgt1 strain, stronger effect = higher value
How it was run: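 Yeast cells carrying a defined DNA-repair defect were exposed to test compounds. Growth inhibition was measured relative to vehicle-treated controls.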

[8] = NCI Yeast Anticancer Drug Screen. Data for the CLN2oe strain (AID 163);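 further: 0% = growth of vehicle-only control cultures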; conditions: S. cerevisiae CLN2oe strain, stronger effect = higher value
How it was run: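 Cells of an engineered yeast line with disturbed cell-cycle regulation are treated with compound. Inhibition of growth is then calculated relative to the vehicle-treated reference.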

[9] = NCI Yeast Anticancer Drug Screen. Data for the cln2 rad14 strain (AID 165);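 further: 0% = growth equal to vehicle treated cultures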; conditions: S. cerevisiae cln2 rad14 strain, stronger effect = higher value
How it was run: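 Strain: cln2 rad14 yeast, altered in cell cycle control and DNA damage repair. Read-out: growth inhibition vs vehicle.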

[10] = NCI Yeast Anticancer Drug Screen. Data for the bub3 strain (AID 167); conditions: S. cerevisiae bub3 mutant strain, stronger effect = higher value
How it was run: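 Growth of a checkpoint-deficient yeast mutant is measured after compound exposure. Values represent inhibition relative to vehicle.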

[11] = NCI Yeast Anticancer Drug Screen. Data for the wt2 strain (AID 169);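 further: 0% = growth of vehicle-treated yeast cultures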; conditions: S. cerevisiae wt2 strain growth inhibition, stronger effect = higher value
How it was run: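 Growth of compound-treated yeast is measured and expressed as inhibition relative to vehicle-only controls.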

[12] = NCI Yeast Anticancer Drug Screen. Data for the mlh1 strain (AID 171);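 further: 0% = growth of vehicle-treated control cultures of the same strain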; conditions: S. cerevisiae mlh1 strain growth inhibition, stronger effect = higher value
How it was run: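 Test agents were incubated with yeast bearing a defined DNA damage repair or cell cycle control alteration; values are growth inhibition normalised to vehicle-treated cultures.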

[13] = NCI Yeast Anticancer Drug Screen. Data for the sgs1 strain (AID 173);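 further: 0% = growth of vehicle-only control cultures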; conditions: S. cerevisiae sgs1 mutant, stronger effect = higher value
How it was run: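 Strain with an altered DNA repair or cell cycle pathway exposed to compound. Growth then measured. Value = inhibition versus vehicle control.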

[14] = NCI Yeast Anticancer Drug Screen. Data for the mlh1 rad18 strain (AID 175); conditions: S. cerevisiae mlh1 rad18 strain growth inhibition, stronger effect = higher value
How it was run: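 A repair-deficient yeast strain is exposed to test compound, and growth is scored relative to vehicle-treated controls.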

[15] = NCI Yeast Anticancer Drug Screen. Data for the rad18 strain (AID 177); conditions: S. cerevisiae rad18 mutant growth inhibition, stronger effect = higher value
How it was run: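 DNA-repair-defective yeast; compound treatment; growth inhibition scored against vehicle.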

[16] = at 5.0 µM (retest, dose inferred, filed as 0.5)
[17] = at 50.0 µM (retest, dose inferred, filed as 5.0)

Measured: growth inhibition

O=S(=O)(c1cc(Cl)ccc1O)c1cc(Cl)ccc1O
inactive: [1]; at 1.2 µM 24% | [2]; at 1.2 µM 1% | [3]; at 1.2 µM -1% | [3]; at 3.7 µM 5% | [3]; at 11.0 µM 12% | [3]; at 33.0 µM 14% | [3]; at 100.0 µM 45% | [4]; at 1.2 µM 15% | [5]; at 1.2 µM 30% | [5]; [16] 35% | [6]; at 1.2 µM 9% | [8]; at 1.2 µM 23% | [9]; [16] 23% | [10]; at 1.2 µM 20% | [10]; [16] 48% | [11]; at 1.2 µM 7% | [12]; at 1.2 µM 21% | [13]; at 1.2 µM 26% | [15]; at 1.2 µM 26%
active: [1]; at 3.7 µM 91% | [1]; at 11.0 µM 99% | [1]; at 33.0 µM 99% | [1]; at 100.0 µM 99% | [2]; at 3.7 µM 89% | [2]; at 11.0 µM 99% | [2]; at 33.0 µM 99% | [2]; at 100.0 µM 99% | [4]; at 3.7 µM 92% | [4]; at 11.0 µM 99% | [4]; at 33.0 µM 99% | [4]; at 100.0 µM 99% | [5]; at 3.7 µM 93% | [5]; at 11.0 µM 99% | [5]; at 33.0 µM 98% | [5]; [17] 100% | [5]; at 50.0 µM 99.7% | [5]; at 100.0 µM 100% | [6]; at 3.7 µM 96% | [6]; at 11.0 µM 99% | [6]; at 33.0 µM 99% | [6]; at 100.0 µM 100% | [7]; [16] 75% | [7]; [17] 100% | [7]; at 50.0 µM 99.5% | [8]; at 3.7 µM 89% | [8]; at 11.0 µM 99% | [8]; at 33.0 µM 100% | [8]; at 100.0 µM 99% | [9]; [17] 99% | [9]; at 50.0 µM 98.9% | [10]; at 3.7 µM 91% | [10]; at 11.0 µM 98% | [10]; at 33.0 µM 99% | [10]; [17] 99% | [10]; at 50.0 µM 99.4% | [10]; at 100.0 µM 99% | [11]; at 3.7 µM 85% | [11]; at 11.0 µM 97% | [11]; at 33.0 µM 99% | [11]; at 100.0 µM 100% | [12]; at 3.7 µM 85% | [12]; at 11.0 µM 99% | [12]; at 33.0 µM 99% | [12]; at 100.0 µM 99% | [13]; at 3.7 µM 91% | [13]; at 11.0 µM 99% | [13]; at 33.0 µM 99% | [13]; at 100.0 µM 99% | [14]; [16] 82% | [14]; [17] 99% | [14]; at 50.0 µM 99.7% | [15]; at 3.7 µM 84% | [15]; at 11.0 µM 98% | [15]; at 33.0 µM 99% | [15]; at 100.0 µM 99%
